The whole screen tested about 52,000 compounds, of which about 4,300 (8.3%) were called active. This excerpt belongs to a sample that is enriched for actives. A number with no mark means an inactive call. Rule as the data show it: active = survival mostly below about 52% (no sharp cut-off); inactive = mostly above about 56%.
Each molecule was assayed on DeltatarO mutant (assay: S. aureus survival, RN4220 and DeltatarO strains – OD600, teichoic acid synthesis inhibitors, primary screen (AID 463173)). Conditions: S. aureus RN4220 wild type/DeltatarO growth, OD600, 18 h, stronger effect = lower value, screened at 18.75 µg/mL (by protocol).

Compared with `COc1ccc(CCNC(=O)CCCCn2c(=O)c3ccccc3n(Cc3cc(C)ccc3C)c2=O)cc1OC`, `Cc1cccc(C(=O)Nc2ccccc2OCc2cc(=O)n3cc(C)ccc3n2)c1` is lower in survival: 108% for the first, 60% for the second.

Compared with `Cc1ccc(N2CC(c3nnc(Cc4ccc(Cl)cc4)o3)CC2=O)cc1` (stereo unspecified), `O=C1CC(c2nnc(Cc3ccc(F)cc3)o2)CN1c1ccccc1` (stereo unspecified) is higher in survival: 48% for the first, 134% for the second.

Compared with `COc1ccc(S(=O)(=O)Nc2cccc(-c3ccc(N4CCCCCC4)nn3)c2)c(OC)c1`, `COc1ccc(C)cc1S(=O)(=O)NCC(c1ccc(N(C)C)cc1)N1CCc2ccccc21` (stereo unspecified) is lower in survival: 74% for the first, 55% for the second.

Compared with `COc1ccc(Cn2ccc3nc(C)c(C(=O)N4CCN(c5cccc(OC)c5)CC4)cc3c2=O)cc1`, `O=C(COc1ccc(F)cc1)Nc1cccc(OCc2cc(=O)n3ccccc3n2)c1` is higher in survival: 81% for the first, 102% for the second.

First: Cc1ccc2nc(COc3cccc(NC(=O)c4ccccc4Cl)c3)cc(=O)n2c1
Second: Cc1ccc2nc(COc3ccccc3NC(=O)c3ccccc3F)cc(=O)n2c1
The survival of the first is lower: 75% for the first, 85% for the second.

First: CCC(=O)Nc1cccc(OCc2cc(=O)n3cc(C)ccc3n2)c1
Second: Cc1ccc(Cl)cc1NC(=O)Nc1cccc(OCc2cc(=O)n3ccccc3n2)c1
The survival of the first is lower: 55% for the first, 72% for the second.

Going from `CCc1ccc(NC(=O)CSc2cn(CC(=O)N3CCCC3)c3ccccc23)cc1` to `CCOC(=O)c1cc(-c2ccccc2)n(CCC(=O)Nc2ccc(Cl)c(C(F)(F)F)c2)c1C`, the survival rises from 97% to 102%.

Going from `Cc1cccc(-n2ccnc2SCC(=O)Nc2nc3ccccc3s2)c1` to `Cc1ccc(/C=C/C(=O)Nc2ccccc2C(N)=O)o1`, the survival falls from 93% to 64%.

Going from `Cc1ccc(NC(=O)/C=C/c2ccc(C)o2)c(C)c1` to `Cc1oc2ncn(C)c(=O)c2c1C(=O)NCCCN(Cc1ccccc1)C(C)C`, the survival rises from 46% to 72%.

First: CN(C)S(=O)(=O)c1ccc(S(=O)(=O)N(Cc2ccccc2F)C2CC2)cc1
Second: CCN(CCCNC(=O)c1c(C)oc2ncn(CC(C)C)c(=O)c12)Cc1ccccc1
The survival of the first is higher: 91% for the first, 83% for the second.

With `Cc1ccc(N2CC(c3nnc(Cc4ccc(F)cc4)o3)CC2=O)cc1` (stereo unspecified) the survival was 24% (active).
In the case of `Cc1ccc2nc(COc3ccccc3NC(=O)c3ccc(F)cc3)cc(=O)n2c1`, the survival is reported as 20% (active).
In the case of `Cc1ccc2nc(COc3cccc(NC(=O)Nc4ccc(C)c(Cl)c4)c3)cc(=O)n2c1`, the survival is reported as 25% (active).
For `O=C(Nc1cccc(OCc2cc(=O)n3ccccc3n2)c1)Nc1cccc(C(F)(F)F)c1`, the survival was -4% (active).
With `COc1ccc(OC)c(NC(=O)/C=C/c2ccc(C)o2)c1` the survival was 40% (active).
With `CCCCN(CCCNC(=O)c1c(C)oc2nc[nH]c(=O)c12)Cc1ccccc1` the survival was 53% (active).

Source: PubChem BioAssay AID463173 (ICCB-Longwood Screening Facility, Harvard Medical School, 2010)
